Compounds without any hit were thinned out: in the full panel of roughly 83,000, 20% have a hit.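 Growth was measured after 48 h exposure to one concentration of compound in 96-well plates. Values under 10 count as active.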 Activity calls are given as the source filed them.
Key:
Assay in all cases: NCI-60 one-dose screen, 48 h (100 = growth as untreated, 0 = no growth, -100 = all killed)
Details in all cases: 10 µM unless noted
SR leukemia = test system: SR leukemia
RPMI-8226 leukemia = test system: RPMI-8226 leukemia
OVCAR-8 ovarian = test system: OVCAR-8 ovarian
OVCAR-5 ovarian = test system: OVCAR-5 ovarian
OVCAR-4 ovarian = test system: OVCAR-4 ovarian
SK-OV-3 ovarian = test system: SK-OV-3 ovarian
IGROV1 ovarian = test system: IGROV1 ovarian
OVCAR-3 ovarian = test system: OVCAR-3 ovarian
HS 578T breast = test system: HS 578T breast
NCI/ADR-RES ovarian = test system: NCI/ADR-RES ovarian

Measured: growth

CCCCNC(=O)Oc1ccc(/C(=C(/CC)Cc2ccccc2)c2ccc(OCCCN(C)C)cc2)cc1
inactive: SR leukemia 22% | RPMI-8226 leukemia 42.8% | OVCAR-8 ovarian 87% | OVCAR-5 ovarian 85.6% | OVCAR-4 ovarian 74.8% | SK-OV-3 ovarian 97.6% | IGROV1 ovarian 71.1% | OVCAR-3 ovarian 85.2% | HS 578T breast 84.4% | NCI/ADR-RES ovarian 87.2%

Fc1cccc(F)c1C#Cc1ccc2cccnc2c1
inactive: SR leukemia 75.4% | RPMI-8226 leukemia 70.2% | OVCAR-8 ovarian 87.3% | OVCAR-5 ovarian 136% | OVCAR-4 ovarian 75.1% | SK-OV-3 ovarian 95.7% | IGROV1 ovarian 56.3% | OVCAR-3 ovarian 83.5% | HS 578T breast 91.6% | NCI/ADR-RES ovarian 90.8%

COc1cc2ncnc(Oc3ccc(NC(=O)Nc4ccc(C5(C#N)CCCC5)cc4)c4ccccc34)c2cc1OC
inactive: SR leukemia 70.3% | RPMI-8226 leukemia 58.8% | OVCAR-5 ovarian 81% | SK-OV-3 ovarian 40.7% | IGROV1 ovarian 40% | OVCAR-3 ovarian 52% | HS 578T breast 29.6% | NCI/ADR-RES ovarian 72.2%
active: OVCAR-8 ovarian 0.585% | OVCAR-4 ovarian -1.26%

O=C1COc2ccccc2C(=O)N1CCCCNc1ccccc1
inactive: SR leukemia 84.8% | RPMI-8226 leukemia 28.3% | OVCAR-8 ovarian 93.9% | OVCAR-5 ovarian 107% | OVCAR-4 ovarian 112% | SK-OV-3 ovarian 84.8% | IGROV1 ovarian 99.9% | OVCAR-3 ovarian 105% | HS 578T breast 108% | NCI/ADR-RES ovarian 94.6%

COc1cc(-c2nc(SCC(=O)Nc3ccc(C(C)=O)cc3)[nH]c(=O)c2C#N)cc(OC)c1OC
active: SR leukemia 7.62% | RPMI-8226 leukemia 7.47% | OVCAR-3 ovarian 0.381%
inactive: OVCAR-8 ovarian 23.2% | OVCAR-5 ovarian 51.9% | OVCAR-4 ovarian 61.5% | SK-OV-3 ovarian 34.6% | IGROV1 ovarian 38.4% | HS 578T breast 10.6% | NCI/ADR-RES ovarian 75.7%

COc1ccc(Cl)cc1NC(=O)c1cc2c(n1C)-c1nc(NC(=O)C(C)C)sc1CC2
inactive: SR leukemia 79.1% | RPMI-8226 leukemia 82.7% | OVCAR-8 ovarian 81.8% | OVCAR-5 ovarian 108% | OVCAR-4 ovarian 66% | SK-OV-3 ovarian 82.9% | IGROV1 ovarian 104% | OVCAR-3 ovarian 111% | HS 578T breast 83.4% | NCI/ADR-RES ovarian 90.5%

CCCCCCCCCCCCCCCC(=O)NS(=O)(=O)OC[C@H]1O[C@@H](n2cnc3c(N)ncnc32)[C@H](O)[C@@H]1O
inactive: RPMI-8226 leukemia 22.8%
active: SR leukemia 0.423% | OVCAR-8 ovarian -10.9% | OVCAR-5 ovarian -45.3% | OVCAR-4 ovarian -48.4% | SK-OV-3 ovarian -18.5% | IGROV1 ovarian -52.2% | OVCAR-3 ovarian -75.1% | HS 578T breast -14.6% | NCI/ADR-RES ovarian -20.5%

O=C1CCC(=O)N1C1CCCCC1
inactive: SR leukemia 96.4% | RPMI-8226 leukemia 109% | OVCAR-8 ovarian 112% | OVCAR-5 ovarian 109% | OVCAR-4 ovarian 104% | SK-OV-3 ovarian 103% | IGROV1 ovarian 91.9% | OVCAR-3 ovarian 102% | HS 578T breast 97.5% | NCI/ADR-RES ovarian 102%

COc1cc2ncnc(Oc3ccc(NC(=O)Nc4ccc(CN5CCOCC5)c(C(F)(F)F)c4)c4ccccc34)c2cc1OC
inactive: SR leukemia 17.1% | OVCAR-8 ovarian 18.9% | OVCAR-5 ovarian 50.1% | OVCAR-4 ovarian 13.7% | OVCAR-3 ovarian 31.9% | HS 578T breast 45.5% | NCI/ADR-RES ovarian 21.8%
active: RPMI-8226 leukemia -20.4% | SK-OV-3 ovarian -6.16% | IGROV1 ovarian 6.05%

N#Cc1c(N)nc(Cl)c(C#N)c1C(=O)c1ccccc1
active: SR leukemia -17.6% | RPMI-8226 leukemia -17.6%
inactive: OVCAR-8 ovarian 36.8% | OVCAR-5 ovarian 91.2% | OVCAR-4 ovarian 96.7% | SK-OV-3 ovarian 74.5% | IGROV1 ovarian 32.1% | OVCAR-3 ovarian 50.4% | HS 578T breast 71% | NCI/ADR-RES ovarian 81.4%

COc1ccc(-c2c(NC(=O)Nc3ccc(Cl)c(C(F)(F)F)c3)cnn2-c2ccc(S(N)(=O)=O)cc2)cc1
inactive: RPMI-8226 leukemia 19.9% | OVCAR-8 ovarian 28.5% | OVCAR-5 ovarian 60.6% | OVCAR-4 ovarian 32.8% | SK-OV-3 ovarian 68.4% | IGROV1 ovarian 33.1% | OVCAR-3 ovarian 25.4% | HS 578T breast 49.6% | NCI/ADR-RES ovarian 89.9%
active: SR leukemia 7.38%

Cc1cc(O[C@@H]2O[C@@H](C)[C@H](O)[C@@H](O)[C@H]2O)c2c3c(c(O[C@@H]4O[C@@H](C)[C@H](O)[C@@H](O)[C@H]4O)cc2c1)C(=O)c1c(O)cccc1C3=O
inactive: SR leukemia 82.6% | RPMI-8226 leukemia 57.2% | OVCAR-8 ovarian 22.9% | OVCAR-5 ovarian 98.5% | OVCAR-4 ovarian 81.8% | SK-OV-3 ovarian 83.6% | IGROV1 ovarian 89.3% | OVCAR-3 ovarian 93.7% | NCI/ADR-RES ovarian 36.4%
active: HS 578T breast -12.8%

Cc1nccc2c3ccc(OCc4cn(Cc5ccc(Br)cc5)nn4)cc3n(CCCc3ccccc3)c12
inactive: SR leukemia 77.8% | RPMI-8226 leukemia 72.9% | OVCAR-8 ovarian 60.8% | OVCAR-5 ovarian 106% | OVCAR-4 ovarian 50.9% | SK-OV-3 ovarian 81.6% | IGROV1 ovarian 77.4% | OVCAR-3 ovarian 82.1% | HS 578T breast 66.9% | NCI/ADR-RES ovarian 78.8%

CCNc1cc(S(=O)(=O)O)ccc1C
inactive: SR leukemia 113% | RPMI-8226 leukemia 98% | OVCAR-8 ovarian 97.3% | OVCAR-5 ovarian 106% | OVCAR-4 ovarian 110% | SK-OV-3 ovarian 92.4% | IGROV1 ovarian 106% | OVCAR-3 ovarian 116% | HS 578T breast 104% | NCI/ADR-RES ovarian 102%

CCOC(=O)c1[nH]c(-c2ccc(Cl)cc2)cc1-c1cccnc1
inactive: SR leukemia 12.9% | OVCAR-8 ovarian 39.3% | OVCAR-5 ovarian 47.3% | OVCAR-4 ovarian 51.1% | IGROV1 ovarian 43.9% | HS 578T breast 16.3% | NCI/ADR-RES ovarian 12.1%
active: RPMI-8226 leukemia 4.59% | SK-OV-3 ovarian 7.46% | OVCAR-3 ovarian -7.92%

CN[C@@H](CCCNC(N)=NC/C=C(/C)CCC=C(C)C)C(=O)N(C)[C@@H](CCCNC(N)=NCC=C(C)C)C(=O)N[C@H](C)[C@H](OS(=O)(=O)O)c1ccc(OS(=O)(=O)O)c(COS(=O)(=O)O)c1
inactive: SR leukemia 114% | RPMI-8226 leukemia 92.9% | OVCAR-8 ovarian 98.4% | OVCAR-5 ovarian 113% | OVCAR-4 ovarian 120% | SK-OV-3 ovarian 110% | IGROV1 ovarian 110% | OVCAR-3 ovarian 107% | HS 578T breast 97.3% | NCI/ADR-RES ovarian 105%

COc1ccc(CCNC=O)cc1OC
inactive: SR leukemia 117% | RPMI-8226 leukemia 108% | OVCAR-8 ovarian 107% | OVCAR-5 ovarian 99.7% | OVCAR-4 ovarian 100% | SK-OV-3 ovarian 114% | IGROV1 ovarian 94% | OVCAR-3 ovarian 110% | HS 578T breast 105% | NCI/ADR-RES ovarian 97.4%

NC(=S)NNC1CCCCC1
inactive: SR leukemia 99.1% | RPMI-8226 leukemia 93.9% | OVCAR-8 ovarian 91.2% | OVCAR-5 ovarian 102% | OVCAR-4 ovarian 91.1% | SK-OV-3 ovarian 93.3% | IGROV1 ovarian 96.4% | OVCAR-3 ovarian 110% | HS 578T breast 101% | NCI/ADR-RES ovarian 101%

COc1ccc(C(=O)NC(=O)Nc2ccc3c(c2)NC(=O)/C3=C\c2[nH]c(C)c(C(=O)O)c2C)c(F)c1
inactive: SR leukemia 58.2% | OVCAR-8 ovarian 56.4% | OVCAR-5 ovarian 98.8% | OVCAR-4 ovarian 12% | SK-OV-3 ovarian 74.1% | IGROV1 ovarian 46.8% | HS 578T breast 49.4% | NCI/ADR-RES ovarian 74.1%
active: RPMI-8226 leukemia 6.29% | OVCAR-3 ovarian 5.25%

COCCNC(C(=O)c1ccccc1)c1ccccc1 (stereo not given)
inactive: SR leukemia 109% | RPMI-8226 leukemia 98.4% | OVCAR-8 ovarian 97.7% | OVCAR-5 ovarian 95.1% | OVCAR-4 ovarian 105% | SK-OV-3 ovarian 101% | IGROV1 ovarian 102% | OVCAR-3 ovarian 104% | HS 578T breast 100% | NCI/ADR-RES ovarian 107%

COc1ccc(-c2nnc(SCC(=O)Nc3ccc(C(=O)/C=C/c4ccc(Cl)cc4)cc3)o2)cc1OC
inactive: SR leukemia 24.2% | RPMI-8226 leukemia 59.4% | OVCAR-8 ovarian 37.4% | OVCAR-5 ovarian 90.5% | SK-OV-3 ovarian 87.4% | IGROV1 ovarian 70.4% | OVCAR-3 ovarian 106% | HS 578T breast 102% | NCI/ADR-RES ovarian 38.4%
active: OVCAR-4 ovarian -17.1%

N#Cc1c2c(c(N)[nH]c1=O)C(=O)NC2(O)c1ccccc1 (stereo not given)
inactive: SR leukemia 93.1% | RPMI-8226 leukemia 107% | OVCAR-8 ovarian 106% | OVCAR-5 ovarian 111% | OVCAR-4 ovarian 117% | SK-OV-3 ovarian 103% | IGROV1 ovarian 109% | OVCAR-3 ovarian 102% | HS 578T breast 111% | NCI/ADR-RES ovarian 105%

CN(C)CCS(=O)(=O)Nc1cc(-c2ccc3ncnc(Nc4ccc(F)c(Cl)c4)c3c2)cnc1Cl
inactive: OVCAR-8 ovarian 13.7% | OVCAR-4 ovarian 19.3% | NCI/ADR-RES ovarian 14.9%
active: SR leukemia -29.1% | RPMI-8226 leukemia -39.9% | OVCAR-5 ovarian -22.4% | SK-OV-3 ovarian -42.7% | IGROV1 ovarian -23.7% | OVCAR-3 ovarian -87% | HS 578T breast -7.53%

O=C(c1ccccc1)[C@H]1[C@@H]2CCCN2[C@]2(C(=O)Nc3ccc(F)cc32)[C@]12C(=O)Nc1ccccc12
inactive: SR leukemia 85.2% | RPMI-8226 leukemia 71.2% | OVCAR-8 ovarian 88.8% | OVCAR-5 ovarian 91.7% | OVCAR-4 ovarian 81.6% | SK-OV-3 ovarian 83.8% | IGROV1 ovarian 81.3% | OVCAR-3 ovarian 83.7% | HS 578T breast 96.1% | NCI/ADR-RES ovarian 96.7%

CC(=S)Nc1ccccc1
inactive: SR leukemia 103% | RPMI-8226 leukemia 99.7% | OVCAR-8 ovarian 94.5% | OVCAR-5 ovarian 99.8% | OVCAR-4 ovarian 95.4% | SK-OV-3 ovarian 87.6% | IGROV1 ovarian 89.8% | OVCAR-3 ovarian 101% | HS 578T breast 98.7% | NCI/ADR-RES ovarian 100%

CC(C)(c1ccc(OCC(O)CNCc2ccco2)cc1)c1ccc(OCC(O)CNCc2ccco2)cc1 (stereo not given)
inactive: SR leukemia 31.5% | RPMI-8226 leukemia 64.8% | OVCAR-8 ovarian 92.3% | OVCAR-5 ovarian 101% | OVCAR-4 ovarian 96% | SK-OV-3 ovarian 105% | IGROV1 ovarian 86.3% | OVCAR-3 ovarian 83% | HS 578T breast 75.7% | NCI/ADR-RES ovarian 93.2%

Nc1ncnc2c1c(-c1ccc(Oc3ccccc3)cc1)nn2C[C@H]1SSC[C@H]1O
active: SR leukemia -40% | SK-OV-3 ovarian -20.8% | IGROV1 ovarian -26.5% | OVCAR-3 ovarian -9.53%
inactive: RPMI-8226 leukemia 42.8% | OVCAR-8 ovarian 20.5% | OVCAR-5 ovarian 64.1% | OVCAR-4 ovarian 25.6% | HS 578T breast 21.6% | NCI/ADR-RES ovarian 22.4%

Source: PubChem BioAssay (NCI)
